Assay results from PubChem BioAssay.
For some assays here: Entries with a potency or affinity are not part of this list. Calls of active or inactive are those of the source. Unless noted, the rule behind the calls is not given here.

Columns and labels:
[1] = antimalarial activity against Dd2 strain (AID 2302;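 active = growth inhibition above 50% at the single 2 µM test dose, taken to imply half-maximal potency below 2 µM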;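 note: 0% = DMSO untreated growth and 100% = chloroquine plus artemisinin killed control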); conditions: P. falciparum Dd2 in RBCs, LDH growth readout, 72 h; at 2 µM; active compounds read high
[2] = human hepatoma cell viability loss – ATP luminescence, cytotoxicity control for P. falciparum antimalarial project, primary screen (AID 2303;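 active = inhibition above 50%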;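 note: 0% = DMSO wells and 100% = digitonin-killed cells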); conditions: HepG2 viability, 24-48 h, at 10 µM, active compounds read high
[3] = biological target: L-lactate dehydrogenase (Plasmodium falciparum (isolate CDC / Honduras)) (UniProt Q27743); assay: PfLDH activity inhibition – cell lysate, 3D7 strain, counter-screen for P. falciparum growth inhibition project (AID 2304);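 note: 0% = vehicle and 100% = reference inhibitor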; conditions: P. falciparum 3D7 crude extract, LDH APAD/NBT absorbance; at 2 µM; active compounds read high
[4] = inhibition of 3D7 malaria parasite growth – strain 3D7 (AID 2306);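 note: 0% = DMSO wells and 100% = chloroquine plus artemisinin control wells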; conditions: P. falciparum 3D7 erythrocytic growth, LDH absorbance, 72 h; at 2 µM; active compounds read high
[5] = biological target: Calcium-dependent protein kinase 1 (Plasmodium falciparum (isolate 3D7)) (UniProt P62344); assay: PfCDPK1 kinase inhibitors, biochemical, TCAMS library (AID 1159585; cut-off not given, nearly all actives have IC50 up to about 0.98 µM;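 note: inhibitors leave more ATP so luminescence rises with inhibition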); conditions: recombinant PfCDPK1, Kinase-Glo ATP depletion luminescence
[6] = biological target: Plasmodium falciparum protein kinase 6 (PK6, PF3D7_1337100) (UniProt Q8IDW1); assay: PfPK6 kinase inhibitors, biochemical, TCAMS library (AID 1159586); conditions: recombinant PfPK6, Kinase-Glo ATP depletion luminescence
[7] = biological target: Protein kinase 7 (PK7), Plasmodium falciparum 3D7 (PF3D7_0213400) (UniProt Q7YTF7); assay: inhibition of Plasmodium PK7 catalytic activity – biochemical, TCAMS antimalarial set, Kinase-Glo luminescence (AID 1159587); conditions: recombinant PfPK7, Kinase-Glo ATP depletion luminescence
[8] = biological target: Calcium-dependent protein kinase 4 (Plasmodium falciparum (isolate 3D7)) (UniProt Q8IBS5); assay: PfCDPK4 kinase inhibitors, biochemical, TCAMS library (AID 1159588; cut-off not given, nearly all actives have IC50 up to about 0.91 µM); conditions: recombinant PfCDPK4, Kinase-Glo ATP depletion luminescence
Calcium-dependent protein kinase 4 (Plasmodium falciparum (isolate 3D7)), sequence (Q8IBS5 whole entry, looked up): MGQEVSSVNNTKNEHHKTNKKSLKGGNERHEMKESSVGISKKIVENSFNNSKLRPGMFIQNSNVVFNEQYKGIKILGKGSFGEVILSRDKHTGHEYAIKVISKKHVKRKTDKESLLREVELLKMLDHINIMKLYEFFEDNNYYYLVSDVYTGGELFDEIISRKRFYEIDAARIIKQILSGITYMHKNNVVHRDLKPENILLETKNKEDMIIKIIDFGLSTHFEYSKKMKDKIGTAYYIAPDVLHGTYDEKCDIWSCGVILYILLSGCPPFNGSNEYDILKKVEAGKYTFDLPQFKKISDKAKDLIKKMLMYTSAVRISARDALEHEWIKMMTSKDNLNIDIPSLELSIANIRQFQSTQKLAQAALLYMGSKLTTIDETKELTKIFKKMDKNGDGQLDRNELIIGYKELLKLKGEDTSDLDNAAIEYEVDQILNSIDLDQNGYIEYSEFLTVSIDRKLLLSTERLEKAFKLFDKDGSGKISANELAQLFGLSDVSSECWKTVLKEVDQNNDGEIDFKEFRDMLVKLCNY

Protein kinase 7 (PK7), Plasmodium falciparum 3D7 (PF3D7_0213400), sequence (Q7YTF7 1-343): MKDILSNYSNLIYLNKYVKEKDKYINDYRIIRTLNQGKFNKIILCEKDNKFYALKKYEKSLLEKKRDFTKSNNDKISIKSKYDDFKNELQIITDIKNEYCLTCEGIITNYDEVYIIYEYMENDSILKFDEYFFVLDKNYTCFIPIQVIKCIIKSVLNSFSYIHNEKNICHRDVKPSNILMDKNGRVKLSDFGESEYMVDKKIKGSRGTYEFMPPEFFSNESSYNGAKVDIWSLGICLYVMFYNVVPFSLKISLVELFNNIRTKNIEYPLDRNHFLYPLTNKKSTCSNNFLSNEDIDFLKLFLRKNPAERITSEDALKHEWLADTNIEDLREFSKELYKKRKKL
Plasmodium falciparum protein kinase 6 (PK6, PF3D7_1337100), sequence (Q8IDW1 1-305): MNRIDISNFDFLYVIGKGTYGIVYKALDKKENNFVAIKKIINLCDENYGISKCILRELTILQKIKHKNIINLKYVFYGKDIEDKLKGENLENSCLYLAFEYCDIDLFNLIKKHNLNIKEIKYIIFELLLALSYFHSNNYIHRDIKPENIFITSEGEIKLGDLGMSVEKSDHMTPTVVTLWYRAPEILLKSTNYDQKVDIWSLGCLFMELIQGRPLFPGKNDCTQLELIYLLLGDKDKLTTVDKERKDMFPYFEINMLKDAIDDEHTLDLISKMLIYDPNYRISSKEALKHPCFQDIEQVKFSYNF
L-lactate dehydrogenase (Plasmodium falciparum (isolate CDC / Honduras)), sequence (Q27743 whole entry, looked up): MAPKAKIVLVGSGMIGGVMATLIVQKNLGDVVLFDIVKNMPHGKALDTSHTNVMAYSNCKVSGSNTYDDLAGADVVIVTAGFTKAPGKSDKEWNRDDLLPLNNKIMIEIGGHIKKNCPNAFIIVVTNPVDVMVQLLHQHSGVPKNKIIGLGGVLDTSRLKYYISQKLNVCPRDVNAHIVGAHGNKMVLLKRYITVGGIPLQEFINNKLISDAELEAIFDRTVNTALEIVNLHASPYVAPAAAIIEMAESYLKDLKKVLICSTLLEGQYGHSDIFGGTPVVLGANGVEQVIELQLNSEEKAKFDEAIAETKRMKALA
Calcium-dependent protein kinase 1 (Plasmodium falciparum (isolate 3D7)), sequence (P62344 whole entry, looked up): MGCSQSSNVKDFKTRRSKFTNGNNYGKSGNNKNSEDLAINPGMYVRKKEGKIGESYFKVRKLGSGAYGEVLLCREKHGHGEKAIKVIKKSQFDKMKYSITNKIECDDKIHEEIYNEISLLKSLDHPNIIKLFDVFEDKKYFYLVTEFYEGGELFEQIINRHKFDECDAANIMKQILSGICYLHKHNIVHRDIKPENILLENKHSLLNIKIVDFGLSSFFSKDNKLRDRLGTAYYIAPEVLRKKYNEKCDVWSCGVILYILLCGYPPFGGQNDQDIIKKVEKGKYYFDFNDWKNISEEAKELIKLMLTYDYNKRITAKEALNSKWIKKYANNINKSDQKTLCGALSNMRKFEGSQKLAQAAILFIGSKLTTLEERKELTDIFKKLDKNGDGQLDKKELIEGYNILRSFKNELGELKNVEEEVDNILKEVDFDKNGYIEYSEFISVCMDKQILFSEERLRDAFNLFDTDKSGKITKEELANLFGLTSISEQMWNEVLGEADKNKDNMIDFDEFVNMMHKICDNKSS

O=c1cc(NCCCCNCc2ccc(Br)c(Br)c2)[nH]c2ccccc12
inactive: growth inhibition [1] 14% | inhibition [2] 13% | inhibition [3] 2% | outcome [5] | outcome [6] | outcome [7] | outcome [8]
active: growth inhibition [4] 98%

CC(=O)c1cccc(NC(=O)c2ccc(Cl)c(S(=O)(=O)N3CCc4ccccc43)c2)c1
inactive: growth inhibition [1] 11% | inhibition [2] 13% | inhibition [3] 0% | outcome [5] | outcome [6] | outcome [7] | outcome [8]
active: growth inhibition [4] 93%

Fc1ccc2nc(-c3ccc(-c4cccc(CN5CCCCC5)c4)cc3)[nH]c2c1
inactive: inhibition [2] 10% | inhibition [3] -6% | outcome [5] | outcome [6] | outcome [7] | outcome [8]
active: growth inhibition [1] 101% | growth inhibition [4] 100%

NC1CCN(CCNCc2cccc(-c3ccc(-c4nc5ccc(F)cc5[nH]4)cc3)c2)C1 (stereo not given)
active: growth inhibition [4] 99%
inactive: growth inhibition [1] 4% | inhibition [2] 8% | inhibition [3] 2% | outcome [5] | outcome [6] | outcome [7] | outcome [8]

O=C(Nc1cccc(-c2cccc(-c3nc4ccc(C(F)(F)F)cc4[nH]3)c2)c1)c1csnn1
inactive: growth inhibition [1] 37% | inhibition [2] 45% | inhibition [3] 3% | outcome [5] | outcome [6] | outcome [7] | outcome [8]
active: growth inhibition [4] 99%

C=CCc1cc(Br)ccc1OCCCOc1c(C)nc(N)nc1N
active: growth inhibition [1] 96% | inhibition [2] 56% | growth inhibition [4] 94%
inactive: inhibition [3] -3% | outcome [5] | outcome [6] | outcome [7] | outcome [8]

COc1ccc(Nc2ncc3c(-c4cccc(NC(=O)c5ccccc5)c4)c[nH]c3n2)cc1OC
inactive: inhibition [3] -7% | outcome [5] | outcome [6] | outcome [7] | outcome [8]
active: growth inhibition [1] 95% | inhibition [2] 54% | growth inhibition [4] 101%

CCCCCCCN1CC[C@@H](CCCc2ccnc3ccc(OCCCCNC(N)=O)cc23)[C@@H](CC)C1
inactive: growth inhibition [1] 18% | inhibition [2] 41% | inhibition [3] -3% | outcome [5] | outcome [6] | outcome [7] | outcome [8]
active: growth inhibition [4] 93%

NC1CCCN(Cc2ccc(-c3ccc(-c4nc5ccc(F)cc5[nH]4)s3)cc2)C1 (stereo not given)
active: growth inhibition [1] 98% | growth inhibition [4] 100%
inactive: inhibition [2] 40% | inhibition [3] 1% | outcome [5] | outcome [6] | outcome [7] | outcome [8]

COc1ccc(C(F)(F)F)cc1N1CCN(CCCCNC(=O)c2ccc(NC(=O)c3ccc(Cl)cc3)cc2)CC1
inactive: growth inhibition [1] 1% | inhibition [2] 12% | inhibition [3] 8% | outcome [5] | outcome [6] | outcome [7] | outcome [8]
active: growth inhibition [4] 94%

CC(C)(C)S[C@H]1S[C@H](SC(C)(C)C)[C@@H](OC(=O)c2ccccc2)C(OC(=O)c2ccccc2)[C@H]1OC(=O)c1ccccc1 (stereo not given in full)
inactive: growth inhibition [1] 45% | inhibition [2] -2% | inhibition [3] 5% | outcome [5] | outcome [6] | outcome [7] | outcome [8]
active: growth inhibition [4] 95%

COc1ccc(S(=O)(=O)NCC2CCCN(CCCCCNC(=O)/C=C/c3ccc(Cl)c(Cl)c3)C2)cc1 (stereo not given)
inactive: growth inhibition [1] 1% | inhibition [3] 1% | outcome [5] | outcome [6] | outcome [7] | outcome [8]
active: inhibition [2] 53% | growth inhibition [4] 81%

CC[C@H](C)CNC(=O)c1cccc(-c2cccc(CN3CCC(N4CCCC4)CC3)c2)n1
active: growth inhibition [1] 86% | growth inhibition [4] 101%
inactive: inhibition [2] 9% | inhibition [3] 1% | outcome [5] | outcome [6] | outcome [7] | outcome [8]

COc1ccc(C2CCN(CCCCNC(=O)c3ccc(NC(=O)c4ccc(Cl)cc4)cc3)C2)c(OC)c1 (stereo not given)
inactive: growth inhibition [1] -1% | inhibition [2] 18% | inhibition [3] 2% | outcome [5] | outcome [6] | outcome [7] | outcome [8]
active: growth inhibition [4] 84%

COc1ccc(NC(=O)Nc2cccc(-c3ccc(-c4nc5c(C)cccc5[nH]4)s3)c2)cc1
inactive: growth inhibition [1] 32% | inhibition [2] 23% | inhibition [3] 8% | outcome [5] | outcome [6] | outcome [7] | outcome [8]
active: growth inhibition [4] 101%

COc1ccccc1-c1csc(C(=O)NC2CCCCN(Cc3ccc(C(C)(C)C)cc3)C2)c1 (stereo not given)
inactive: growth inhibition [1] 8% | inhibition [2] 13% | inhibition [3] -5% | outcome [5] | outcome [6] | outcome [7] | outcome [8]
active: growth inhibition [4] 99%

CN(CCN)Cc1cccc(-c2ccc(-c3nc4ccc(C(F)(F)F)cc4[nH]3)s2)c1
inactive: inhibition [2] 27% | inhibition [3] 5% | outcome [5] | outcome [6] | outcome [7] | outcome [8]
active: growth inhibition [1] 92% | growth inhibition [4] 100%

CN(CCCc1c[nH]c2ccccc12)CCC1CCC(NC(=O)/C=C/c2ccc(Cl)c(Cl)c2)CC1 (stereo not given)
active: growth inhibition [1] 63% | growth inhibition [4] 99%
inactive: inhibition [2] 38% | inhibition [3] -3% | outcome [5] | outcome [6] | outcome [7] | outcome [8]

O=C(Nc1cccc(C(F)(F)F)c1)Nc1ccc(F)c([N+](=O)[O-])c1
active: growth inhibition [1] 100% | growth inhibition [4] 101%
inactive: inhibition [2] 43% | inhibition [3] -4% | outcome [5] | outcome [6] | outcome [7] | outcome [8]

COc1cc2nc(N3CCC(CNC(=O)c4ccc(-c5ccc(C#N)cc5C)cc4)CC3)nc(N)c2cc1OC
active: growth inhibition [1] 99% | growth inhibition [4] 101%
inactive: inhibition [2] 28% | inhibition [3] -4% | outcome [5] | outcome [6] | outcome [7] | outcome [8]

Oc1ccc(CN2CCC(NCc3cccc4ccccc34)CC2)cc1
active: growth inhibition [4] 97%
inactive: growth inhibition [1] 8% | inhibition [2] 8% | inhibition [3] -3% | outcome [5] | outcome [6] | outcome [7] | outcome [8]

Cc1cccc2c(N=NC(=S)N(C)C)c(O)[nH]c12
active: growth inhibition [1] 59% | growth inhibition [4] 96%
inactive: inhibition [2] 48% | inhibition [3] -5% | outcome [5] | outcome [6] | outcome [7] | outcome [8]

COc1ccc2nccc([C@@H](O)CN3CCC(NC(=O)c4ccc(CN5CCN(c6cccc(C)c6)CC5C)cc4)CC3)c2c1 (stereo not given in full)
active: growth inhibition [1] 86% | inhibition [2] 50% | growth inhibition [4] 97%
inactive: inhibition [3] 4% | outcome [5] | outcome [6] | outcome [7] | outcome [8]

CCCCCCNC(=O)C1Cc2c([nH]c3ccc(F)cc23)C2(CCN(Cc3ccccc3)CC2)N1 (stereo not given)
active: growth inhibition [4] 97%
inactive: growth inhibition [1] 39% | inhibition [2] 11% | inhibition [3] -1% | outcome [5] | outcome [6] | outcome [7] | outcome [8]

COc1ccc(C)c(Nc2ccnc(Nc3cccc(-c4nc5ccccc5[nH]4)c3)n2)c1
inactive: growth inhibition [1] 35% | inhibition [2] 27% | inhibition [3] -1% | outcome [5] | outcome [6] | outcome [7] | outcome [8]
active: growth inhibition [4] 98%

CCc1sc(N2CCN(C)CC2)nc1C(=O)Nc1ccc(F)cc1C(F)(F)F
inactive: inhibition [2] -1% | inhibition [3] 5% | outcome [5] | outcome [6] | outcome [7] | outcome [8]
active: growth inhibition [1] 98% | growth inhibition [4] 101%

CCCC(C)C(=O)N1CCOC(COCc2cccc(C(F)(F)F)c2)(c2ccc(Cl)cc2)C1 (stereo not given)
active: growth inhibition [1] 91% | growth inhibition [4] 97%
inactive: inhibition [2] 2% | inhibition [3] 0% | outcome [5] | outcome [6] | outcome [7] | outcome [8]

c1ccc(Cn2nnnc2-c2cccc(Nc3ccnc4cc(-c5nccs5)ccc34)c2)cc1
inactive: growth inhibition [1] 46% | inhibition [3] -4% | outcome [5] | outcome [6] | outcome [7] | outcome [8]
active: inhibition [2] 51% | growth inhibition [4] 87%

Cc1cc(N[C@@H](CC(C)C)C(=O)NCc2cccc(F)c2)nc(NCCc2ccc(F)cc2)n1
active: growth inhibition [4] 90%
inactive: growth inhibition [1] 6% | inhibition [2] 0% | inhibition [3] -2% | outcome [5] | outcome [6] | outcome [7] | outcome [8]

C=CCC(CC=C)N1C(=O)C(c2ccccc2)(c2ccccc2)N=C1N
active: growth inhibition [1] 97% | growth inhibition [4] 98%
inactive: inhibition [2] 35% | inhibition [3] -3% | outcome [5] | outcome [6] | outcome [7] | outcome [8]

O=C(Nc1ccc(Cn2ncc(N3CCNCC3)c(Cl)c2=O)cc1)Nc1ccc(-c2ccccc2)cc1
active: growth inhibition [4] 98%
inactive: growth inhibition [1] 33% | inhibition [2] 29% | inhibition [3] -1% | outcome [5] | outcome [6] | outcome [7] | outcome [8]

CC(CCON1C(N)=NC(N)=NC1(C)C)c1ccc(Cl)c(Cl)c1 (stereo not given)
inactive: inhibition [3] -3% | outcome [5] | outcome [6] | outcome [7] | outcome [8]
active: growth inhibition [1] 97% | inhibition [2] 60% | growth inhibition [4] 98%

C=CC(=O)Nc1ccc(Cl)cc1C(O)c1ccccc1 (stereo not given)
active: growth inhibition [4] 100%
inactive: growth inhibition [1] 5% | inhibition [2] -5% | inhibition [3] 0% | outcome [5] | outcome [6] | outcome [7] | outcome [8]

CCn1ccc2c(N3CCCC3=O)cc(C(=O)N[C@@H](Cc3ccccc3)[C@H](O)CNC3CCCCC3)cc21
inactive: inhibition [2] 12% | inhibition [3] 2% | outcome [5] | outcome [6] | outcome [7] | outcome [8]
active: growth inhibition [1] 98% | growth inhibition [4] 99%

CC(C)Cn1c2ccccc2c2nc3nc(N)nc(N)c3nc21
inactive: growth inhibition [1] -1% | inhibition [2] 36% | inhibition [3] -3% | outcome [5] | outcome [6] | outcome [7] | outcome [8]
active: growth inhibition [4] 93%

CCc1c(C)nc(-n2nc(C)cc2NC(=O)CC(c2ccccc2)c2ccccc2)[nH]c1=O
active: growth inhibition [1] 98% | growth inhibition [4] 97%
inactive: inhibition [2] 41% | inhibition [3] -3% | outcome [5] | outcome [6] | outcome [7] | outcome [8]

CC(C)CCN1CCCN(Cc2cccc(C(=O)Nc3ccc(C(C)(C)C)cc3)c2)CC1
inactive: growth inhibition [1] 1% | inhibition [2] 33% | inhibition [3] -5% | outcome [5] | outcome [6] | outcome [7] | outcome [8]
active: growth inhibition [4] 85%

Cc1noc(C)c1-c1cccc(CNCc2ccc(-c3cccc(-c4nc5ccccc5[nH]4)c3)cc2)c1
inactive: inhibition [3] -1% | outcome [5] | outcome [6] | outcome [7] | outcome [8]
active: growth inhibition [1] 57% | inhibition [2] 50% | growth inhibition [4] 100%

CCCNCc1ccc(-c2ccc(CN(Cc3cccs3)C(=O)C3CCN(C)CC3)cc2)nc1
inactive: growth inhibition [1] 35% | inhibition [2] 10% | inhibition [3] -3% | outcome [5] | outcome [6] | outcome [7] | outcome [8]
active: growth inhibition [4] 99%

OCCN1CCN(C(=S)NC2CCCCC2)CC1
active: growth inhibition [4] 93%
inactive: growth inhibition [1] -1% | inhibition [2] 49% | inhibition [3] 1% | outcome [5] | outcome [6] | outcome [7] | outcome [8]
